IMPase cell inh – cell-permeable inhibitors of inositol monophosphatase (IMPase); CHO-M1 cells, IP1 accumulation, HTRF TR-FRET ratio; inhibition (IP1 accumulation), % at 46.1 µM; 120,000 tested, under 10 active; AID 901; active = well fitted curve in the direction sought with a large enough effect in the signal ratio, not every such curve was filed as active; inconclusive = small, poorly fitted or top-dose-only effect, or a change in a side signal; inactive = no such curve, though single readings can be large or run the other way; the % refers to the signal ratio;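 note: cells stimulated with carbachol in lithium chloride buffer; plate controls were DMSO basal wells for no effect and reference inhibitor wells for full effect; higher means more IMPase inhibition seen as more IP1 and lower FRET ratio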
Target sequence (P97697 whole entry, looked up): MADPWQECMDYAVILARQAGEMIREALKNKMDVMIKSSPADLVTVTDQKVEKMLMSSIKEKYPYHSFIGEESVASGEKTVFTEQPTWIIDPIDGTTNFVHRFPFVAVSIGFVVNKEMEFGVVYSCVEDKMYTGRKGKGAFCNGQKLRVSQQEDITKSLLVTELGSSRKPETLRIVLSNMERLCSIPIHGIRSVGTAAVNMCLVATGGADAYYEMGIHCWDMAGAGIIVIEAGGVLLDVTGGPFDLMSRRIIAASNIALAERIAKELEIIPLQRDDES
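Cellular IMPase inhibition is scored as a rise in cytosolic IP1, detected by competitive TR-FRET between d2-labelled IP1 and a europium anti-IP1 antibody. M1-expressing CHO cells were stimulated with carbachol for 30 min at 37C, with lithium (50 mM LiCl) present in the buffer.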
HPGD block – inhibitors of human 15-hydroxyprostaglandin dehydrogenase (HPGD) | 150,000 compounds, 4.3% hits | purified HPGD, NADH fluorescence kinetic, PGE2 substrate | Potency, µM, for the others: at the top dose activity change, negative = inhibition, actives largely listed as inhibitors | AID 894; active = well fitted inhibition curve with a large enough effect, not every such curve was filed as active; inconclusive = small, poorly fitted or top-dose-only effect, or another doubt; inactive = no such curve, though single readings can be large or run the other way; note: potency is the fitted concentration of half-maximal effect
Target sequence (P15428 whole entry, looked up): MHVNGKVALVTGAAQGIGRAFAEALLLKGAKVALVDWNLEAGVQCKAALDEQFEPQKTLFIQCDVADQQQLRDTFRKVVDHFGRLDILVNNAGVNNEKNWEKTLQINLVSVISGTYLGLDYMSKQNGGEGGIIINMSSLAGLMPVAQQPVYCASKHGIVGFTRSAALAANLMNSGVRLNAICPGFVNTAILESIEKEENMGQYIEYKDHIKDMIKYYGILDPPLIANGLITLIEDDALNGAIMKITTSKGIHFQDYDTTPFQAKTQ
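20 nM HPGD preincubated 15 min at room temperature with compound in 50 mM Tris-HCl pH 8, 0.01% Tween 20. Started with 1 mM NAD+ and 30 uM prostaglandin E2; NADH fluorescence (360/450 nm) read 5 times over 30-s intervals, last minus first.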
ALOX12 inhib – 12-hLO (ALOX12) enzyme inhibition; purified 12-hLO, xylenol orange hydroperoxide absorbance; 150,000 compounds, 0.12% hits; Potency, µM (highest dose often 57.1 µM), for the others: at the highest dose activity change, negative = inhibition, usual class: inhibitors; P18054; AID 1452; note: potency is the fitted concentration of half-maximal effect; nearly all actives have a fitted effect of over 55% in size
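Purified human 12hLO (150 nM), preincubated 15 min with compound, then 40 uM arachidonic acid for 30 min, room temperature, Hepes pH 7.0 with 0.01% Triton X-100. Hydroperoxide detected by ferrous iron/xylenol orange; 573/405 nm absorbance ratio gives reaction progress.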
IMPase Li cell – membrane-permeable IMPase blocker, potentiated with lithium | AID 1457 | Potency, µM (series often up to 59.4 µM), for the others: at the top dose activity, negative = IMPase inhibition, actives largely listed as inhibitors | 210,000 compounds, 0.35% hits | CHO-M1 cells, IP1 TR-FRET (IP-One), carbachol + lithium;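 note: IP1 builds up when IMPase is blocked and the TR-FRET signal falls; potency is the fitted concentration of half-maximal effect; plate controls were basal vehicle for no effect and high inhibitor control for full effect; nearly all actives have a fitted effect of over 50% in size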
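IP1 accumulation measured by competitive TR-FRET in lysed CHO-M1 cells after 30 min compound exposure at 37C, with a small lithium addition to potentiate weak responses. Hill-equation AC50 from ratio and donor-channel data.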
ALDH1A1 inh – ALDH1A1 (human) enzyme inhibition; P00352; Purified ALDH1A1, NADH fluorescence, propionaldehyde substrate; Potency, µM (titrated, usually from 75.3 µM), without a hit: at the highest dose activity, negative = inhibition, hits mostly inhibitors; 220,000 compounds, 7.3% hits; active = well fitted inhibition curve with a large enough effect, not every such curve was filed as active; inconclusive = small, poorly fitted or top-dose-only effect, or another doubt; inactive = no such curve, though single readings can be large or run the other way;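 note: potency is the fitted concentration of half-maximal effect; plate controls were no enzyme wells and a reference inhibitor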
PNC assembly inh – blocks assembly of the perinucleolar compartment. PC3M PTB-GFP, PNC prevalence imaging, 16 h; active compounds read low. activity change (PNC), negative = inhibition, % at 10 µM. 140,000 compounds, 3.1% hits. AID 2417;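 active = readout at or below -70, meaning at least 70% loss of cells showing the perinucleolar compartment, a nuclear body marking cancer cells; inconclusive = readout between -30 and a set limit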;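 note: plate controls were DMSO wells for no effect and camptothecin positive control wells for full effect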
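Read-out is percentage of cells bearing a perinucleolar compartment, from automated 20x imaging of fixed, Hoechst-stained PC3M PTB-GFP cells. Cells were seeded 4 h, then exposed 16 h to compound (23 nl of library stock) in duplicate plates.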
The depositor's hits bear a star; ? = inconclusive; . = not tested or not shown; [ ] = dose if it differs, or a comment. Most compounds without a hit are left out; they make up all but 11% or so of the library. Unless noted, calls come from the whole dose curve; as a rule, active = well fitted curve in the direction sought with a large enough effect; inconclusive = small, poorly fitted or top-dose-only effect, or another doubt; inactive = no such curve, though single readings can be large; an effect the other way counts as inactive or inconclusive. Unless noted, % is set by controls: 0 for no effect and ±100 for the full control effect.

SMILES	IMPase cell inh	HPGD block	ALOX12 inhib	IMPase Li cell	ALDH1A1 inh	PNC assembly inh
Cc1cccc(-c2nnc(-c3ccc(N)cc3)o2)c1	-22.4	?	-0.3%	12.6µM*	?	11.2
COc1ccccc1CN1CCCC2(CCN(C(=O)c3cccn3C)CC2)C1	.	-10.0%	-1.7%	16.4%	8.1%	.
COc1cc(OC)c(OC)cc1/C=C1\CCC(C2CCCC2)C1=O (centres undefined)	.	.	.	3.4%	2µM*	.
O=C(O)CSc1nnc(COc2ccc([N+](=O)[O-])cc2)n1-c1ccccc1	.	.	.	0.4%	20µM*	.
COC(=O)c1sccc1NS(=O)(=O)c1ccc(OC)cc1	7.7	20µM*	-3.5%	4.1%[38.3 µM]	-3.4%	13.1
CCOc1ccc(-n2c(C)nc3cc(C(=O)NCc4ccc5c(c4)OCO5)ccc32)cc1	.	?	2.0%	9.5%	-11.0%	33.1
COC(=O)c1sc(S(=O)(=O)NCc2cccs2)c(C(=O)OC)c1C	3.9	-17.1%	-7.4%	18.0%	14.1µM*	-110.6*
COC(=O)CN(C#N)c1nc(N(C)C)nc(N(C)C)n1	.	.	.	-4.9%	-2.4%	.
c1ccc(-c2csc3nnc(SCc4ccc5c(c4)OCO5)n23)cc1	?	22.4µM*	-13.8%	47.8%[38.3 µM]	?	21.2
O=C(NC(=S)Nc1ccc(S(=O)(=O)N2CCCCC2)cc1)c1cccs1	.	-24.4%	4.2%	16.5%	?	-20.0
O=C(O)c1ccc(NS(=O)(=O)c2ccsc2C(=O)O)c(O)c1	.	-11.0%	-1.0%	-9.6%	11.2%	.
c1cncc(-c2cncnc2NC2CCNCC2)c1	.	.	.	7.0%	25.1µM*	.
Cc1cccc(C(=O)NC(=S)NNC(=O)Cc2ccccc2)c1	.	-17.5%	-3.5%	8.6%	?	?
O=c1/c(=C/c2ccc(O)cc2)sc2nc3cc(Br)cnc3n12	.	.	.	-2.4%	20µM*	.
COc1ccc(OC)c(NC(=S)NCc2ccc(S(N)(=O)=O)cc2)c1	.	.	.	4.8%	?	.
Cc1ccc(S(=O)(=O)N2CCN(C(C)C(=O)Nc3ccccc3-c3ccccc3)CC2)cc1 (centres undefined)	.	-0.2%	5.0%	14.1%	7.94µM*	-25.2
CCc1ccc(OCC(=O)NCc2ccco2)c(Br)c1	-3.6	35.5µM*	-8.5%	0.3%[38.3 µM]	?	28.0
CCN(CC)S(=O)(=O)c1ccc(C2=NOC3(C2)N(C)c2ccccc2C3(C)C)cc1 (centres undefined)	.	-17.1%	1.8%	7.4%	?	-106.3*
CC(C)(C)c1ccc(C(=O)Nc2ccc(-c3nc4ccccc4o3)c(O)c2)cc1	-4.9	.	.	.	.	.
O=C(CSc1ncnc2sc3c(c12)CCCCC3)NCc1ccco1	1.4	10µM*	-2.3%	4.9%[38.3 µM]	8.91µM*	?
CCN1C=C(Cc2cccs2)C2=C(C1)C(c1cccs1)C(C#N)=C(N)O2 (centres undefined)	7.3	-24.1%	-28.6%	16.0%[38.3 µM]	20µM*	-24.5
Cc1nc(-c2ccc(C(=O)N3CCOCC3)cc2)cs1	-5.1	8.91µM*	-0.7%	-3.5%[38.3 µM]	10.3%	?
CCOC(=O)c1cnc2ccc(C)cc2c1OCc1cc(F)cc(F)c1	11.2	-20.6%	-4.1%	63.0%[38.3 µM]	14.1µM*	5.4
N/C(=N/OS(=O)(=O)c1ccc([N+](=O)[O-])cc1)c1ccncc1	.	.	.	3.2%	31.6µM*	.
S=c1[nH]nc(-c2ccccc2Cl)n1Cc1ccccc1	.	.	.	7.2%	?	.
SMILES	IMPase cell inh	HPGD block	ALOX12 inhib	IMPase Li cell	ALDH1A1 inh	PNC assembly inh
O=C(c1ccc2c(c1)OCO2)N1CCN(c2ccc(C(F)(F)F)cn2)CC1	.	-28.6%	-0.3%	16.2%	?	48.0
CCCCn1c(SC(C)C(N)=O)nc2cc(C(=O)OC)ccc2c1=O (centres undefined)	2.9	-14.6%	6.3%	-24.4%[38.3 µM]	0.597µM*	-0.9
CCCCNC(=O)c1ccc(CNc2c(N3CCC(C(=O)OCC)CC3)c(=O)c2=O)cc1	-3.9	3.55µM*	-4.1%	10.0%	?	?
CCSc1nc2cc(C(=O)OC)ccc2c(=O)n1CC	-7.2	-20.7%	4.1%	6.7%	?	104.7
CC[C@@H](C)C(NC(=O)OC(C)(C)C)c1cn([C@@H](Cc2ccc(O)cc2)C(=O)N2CCN(C(=O)OC(C)(C)C)CC2)nn1 (some centres undefined)	.	.	.	4.2%	1.3%	.
CC(C)(C)C(=O)N1CCc2cc(-c3csc(N)n3)ccc21	-2.6	-23.2%	7.1%	-12.1%[38.3 µM]	-1.8%	25.0
Cc1cc2n(n1)SC(Nc1cccc3ccccc13)N2 (centres undefined)	-21.8	-20.9%	?	-2.1%	12.6µM*	-17.7
COC(=O)c1ccccc1NC(=O)c1cc2nc(-c3ccc(OC)cc3)cc(C(F)(F)F)n2n1	-3.7	.	.	.	.	.
O=C(Nc1ccc(Oc2ccccc2)cc1)C1CCCO1 (centres undefined)	9.6	11.2µM*	-1.1%	6.4%[38.3 µM]	-5.8%	3.7
Cc1ccc(NC(=O)CN2C(=O)NC(Cc3ccccc3)C2=O)c(Br)c1 (centres undefined)	.	.	.	-7.5%	11.7%	.
COCc1nc2ccccc2n1CCCOc1ccccc1	4.4	-11.2%	-1.6%	-7.3%[38.3 µM]	-4.9%	-106.0*
Cn1c(=O)[nH]c(=O)c2c1nc(N1CCC(Cc3ccccc3)CC1)n2Cc1ccccc1	17.5	-19.6%	-3.9%	15.0%[38.3 µM]	10µM*	24.0
CC(=O)OCC1OC(n2cnc3c(Cl)nc(Cl)nc32)C(OC(C)=O)C1OC(C)=O (centres undefined)	.	-19.4%	0.1%	0.0%	?	.
S=c1nc(-c2ccccc2)n(Cc2ccco2)c2c1CCCC2	4.0	?	-25.4%	12.6µM*	10µM*	24.8
C=CCn1c(-c2csc3c2CCC(C)C3)n[nH]c1=S (centres undefined)	.	20µM*	-15.9%	9.6%	?	?
CC1CCCC2(C1)NC(=S)N(c1ccccc1)N2 (centres undefined)	2.5	-6.3%	?	7.1%[38.3 µM]	?	?
CCCC(=O)N1c2ccccc2-c2nnc(SC)nc2OC1c1sccc1C (centres undefined)	-0.5	.	.	.	.	.
CCN1C(=O)[C@H]2[C@H]3[C@H](O)[C@H](O)C/C(=N/OC[C@@H](O)[C@H]4O[C@H]5OC(C)(C)O[C@H]5[C@@H]4O)[C@@H]3CC[C@@H]2C1=O	.	.	.	.	14.1%[13.5 µM]	.
COc1ccccc1-c1cc(NCc2cccc(C)c2)ncn1	.	.	.	4.1%	-10.3%	.
CCOc1cc(NC(=O)c2ccccn2)c(OCC)cc1NC(=O)c1ccccc1	.	.	.	7.2%	0.4%	.
CSc1ncc(Cl)c(C(=O)C(C#N)c2nc3c(C)cc(C)cc3c(=O)[nH]2)n1 (centres undefined)	8.5	25.1µM*	3.4%	13.8%	-10.3%	-94.6*
